Each structure is given as a SMILES string. Hit rate of the full screen: of about 1,200 compounds, about 20 (2%) were called active. Not shown: some 23% with an inconclusive outcome. The call rests on the fitted dose curve; in most records, active means well fitted inhibition curve with a large enough effect; inconclusive means small, poorly fitted or top-dose-only effect; inactive means no such curve, though single readings can be large or run the other way. What follows is part of a selection rich in actives, with near analogues and random picks from the rest. A call without a number means that no potency is given here.
Potency means the concentration at half of the fitted maximal effect.

Transcriptional regulator ERG (Homo sapiens), sequence (P11308 whole entry, looked up, the tested form may be a part): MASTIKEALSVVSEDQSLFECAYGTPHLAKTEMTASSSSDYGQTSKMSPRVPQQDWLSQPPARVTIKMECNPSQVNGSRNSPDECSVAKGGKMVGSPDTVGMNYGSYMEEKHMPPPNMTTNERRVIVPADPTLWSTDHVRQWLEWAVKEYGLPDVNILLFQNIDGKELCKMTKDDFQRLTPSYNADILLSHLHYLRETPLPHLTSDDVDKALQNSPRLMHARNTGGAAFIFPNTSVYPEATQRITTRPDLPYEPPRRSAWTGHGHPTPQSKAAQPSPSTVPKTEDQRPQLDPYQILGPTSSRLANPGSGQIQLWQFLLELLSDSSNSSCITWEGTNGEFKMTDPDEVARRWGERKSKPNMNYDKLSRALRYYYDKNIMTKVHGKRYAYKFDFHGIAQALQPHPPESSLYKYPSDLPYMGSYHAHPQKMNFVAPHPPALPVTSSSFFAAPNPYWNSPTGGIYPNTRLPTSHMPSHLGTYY

This assay addresses Transcriptional regulator ERG (Homo sapiens) (UniProt P11308). Briefly: qHTS for Small Molecule Inhibitors of the ERG Ets/DNA interaction: HTRF assay against cherry picks. The settings on record: His-ERG Ets domain with biotin-DNA; series mostly up to 154 µM. From the text:
The Ets family of proteins is a family of ~30 conserved transcription factors defined by the presence of an ~85 amino acid domain referred to as the Ets domain, which mediates sequence-specific DNA binding to a core DNA element GGAA/T.The Ets family member ERG has been linked to several neoplasms. […] More extensive studies of the effects of over-expression of ERG in prostate cells have recently been carried out and have shown that over-expression of ERG results in increased invasion. […] We will carry out a high throughout screen to identify inhibitors of the interaction between ERG and DNA using a fluorescence polarization (FP) assay with a His-tagged ERG Ets domain and fluorescently-labeled DNA probes to develop small molecule inhibitors of this interaction as probes to test this hypothesis and lay the groundwork for the development of targeted therapies against ERG. This is the counterscreen against the cherry picks. NIH Molecular Libraries Probe Production Network [MLPCN] NIH Chemical Genomics Center [NCGC] Grant: NS066464 PI Name: John Bushweller, University of Virgina
2 ul of protein solution (200 nM ERG domain in 300mM KCl, 50mM Tris-HCl, 1mM EDTA, 1mM DTT, pH 7.5); 20 nl Control plate and compound library plate; 2 ul of 200 nM biotin-DNA; incubate for 10 min at RT; 1 ul of anti-His antibody conjugated to the long-life fluorescent cryptate donner […] (5ng/ul) and streptavidin conjugated to the acceptor compound […] (0.2 ng/ul) mix; incubate 10 min and measure FRET (Excitation = 320 nm, Emission = 615, 665 nm).
In general terms: Quantitative high-throughput screening tests each substance at several concentrations.
With `Cc1ccccc1-n1c(=O)n(CCc2ccccc2)c(=O)c2[nH]cnc21`, the Potency result is “inactive”. Then `O=S(=O)(c1ccccc1)c1cnc(-c2cccnc2)nc1-c1ccccc1`, with “inactive”; and `COC(=O)C(C)Sc1ccc2nnc(CCNS(=O)(=O)c3ccc(C)cc3)n2n1` (centres undefined), with “inactive”. Take `Cc1nccn1C[C@@H]1CCc2c(c3ccccc3n2C)C1=O`: the Potency result was “inactive”. Regarding `O=C(NCCCc1ccccc1)C(=O)NCC1OCCN1S(=O)(=O)c1ccccc1` (centres undefined), the Potency entry was “inactive”.

Consider `COc1ccc(-c2cccc(NS(=O)(=O)c3cc([N+](=O)[O-])ccc3C)c2)nn1`, for which the Potency result was “inactive”. Regarding `COc1ccc(Nc2ncnc3sccc23)cc1OC`, the Potency result is “inactive”. `CC(Oc1ccc(C(=O)c2ccc(F)cc2)cc1)C(=O)N1CCOCC1` (centres undefined): the Potency entry was “inactive”. Then `Cc1c(NC(=O)c2cc(-n3cnnc3)ccc2Cl)cccc1-c1nc2ccccc2s1`, with “inactive”; and `CCCCn1c(=O)[nH]c2nc3cc(N)ccc3nc2c1=O`, with 50.1 µM (active); and `CN(C)c1ccc2c(c1)C(=NO)c1ccccc1-2`, with 70.8 µM (active). Then `CCCC(NC(=O)C(C)Sc1nnnn1C1CC1)c1ccccc1` (centres undefined), with “inactive”. Consider `Nc1ccccc1S(N)(=O)=O`, for which the Potency entry was “inactive”. Consider `CCOCCn1c(CN2CCCCC2)nc2c1c(=O)n(C)c(=O)n2C`, for which the Potency entry was “inactive”.

As to `Cc1cc(C)nc(N2C(=O)CC(Cc3ccc(Cl)cc3)C2=O)n1` (centres undefined), the Potency result was “inactive”.

For the molecule `O=C(Cc1csc(-c2ccccc2)n1)NCc1ccc(F)cc1`, the Potency entry was “inactive”. With `CC(NC(=O)c1ccco1)c1nc(-c2ccc(C(C)(C)C)cc2)no1` (centres undefined), the Potency entry was “inactive”. Then `Nc1c2ccccc2nc2ccccc12`, with 11.2 µM (active); and `CCn1nc(C)c(CNC(=O)c2cc(COc3ccccc3SC)on2)c1C`, with “inactive”; and `CS(=O)(=O)N(CC(=O)Nc1ccccc1)c1cccc(Cl)c1Cl`, with “inactive”. Consider `Cc1ccc(NC(=O)CSc2nc3ccccc3c3nc(CCn4c(C)nc5ccccc54)nn23)cc1F`, for which the Potency entry was “inactive”. Consider `CC1(C)C2CCC1(C)C(NCC(O)COc1ccc(C#N)cc1)C2` (centres undefined), for which the Potency entry was “inactive”.

Turning to `COC(=O)c1ccccc1SC(CC(=O)c1ccccc1)c1ccc(F)cc1` (centres undefined), the Potency result is “inactive”. Regarding `COC(=O)c1ccccc1NC(=O)c1cc(C2CC2)on1`, the Potency entry is “inactive”. Then `O=C(Nc1ccccc1Br)c1ccccc1-c1ccccc1`, with “inactive”. In the case of `Cc1cc(N)ccc1-n1c(C)ccc1C`, the Potency entry was “inactive”. Then `COC(=O)c1c(C(=O)OC)c(-c2ccc(OC)cc2)n2c1CS(=O)C2` (centres undefined), with “inactive”. As to `COC(=O)C(CCSC)NC(=O)c1cc2c(n(-c3ccccc3)c1=O)CC(C)(C)CC2=O` (centres undefined), the Potency result was “inactive”. Then `COc1ccccc1NS(=O)(=O)c1ccc(C)c(NC(=O)c2c(C)noc2C)c1`, with “inactive”. With `CNCCCOc1cc(C)cc(C)c1C`, the Potency result was “inactive”.

`CN(C)C=NC(=O)c1cc(C(=O)c2ccc(Cl)cc2)c[nH]1`: the Potency entry is “inactive”. With `O=C(O)CC(c1cccc2ccccc12)N1Cc2ccccc2C1=O` (centres undefined), the Potency result is “inactive”. Then `COc1cc(NCCCC(C)N)c2ncccc2c1` (centres undefined), with 44.7 µM (active); and `Cc1cc(C(=O)COC(=O)C23CC4CC(CC(O)(C4)C2)C3)c(C)n1C`, with “inactive”; and `CC(C)CCN1CCN(C2CCN(c3ccc4c(c3)OCO4)CC2)CC1CCO` (centres undefined), with “inactive”. Then `CCc1nn2c(=O)cc(CSCC(=O)Nc3ccccc3F)nc2s1`, with “inactive”; and `Cc1nc(Nc2cccc(F)c2)c2oc3ccccc3c2n1`, with “inactive”; and `CCn1ccc2c(OCC(=O)Nc3ccc(C(C)=O)cc3)cccc2c1=O`, with “inactive”.

For `O=c1[nH]c2cc(F)ccc2c2ccc(F)cc12`, the Potency entry is “inactive”.

Turning to `Cn1nc(C(F)(F)F)c(C#N)c1N1CCN(c2ccccn2)CC1`, the Potency result was “inactive”.

As to `Cc1cc(=O)oc2cc(OCC(=O)OCC(=O)Nc3ccc(C(C)C)cc3)ccc12`, the Potency result was “inactive”.

Regarding `NC(=O)c1ccccc1NCC(=O)c1ccc(F)cc1`, the Potency entry was “inactive”. In the case of `COc1ccc(C(c2c(C)n(C)n(-c3ccccc3)c2=O)c2c(C)n(C)n(-c3ccccc3)c2=O)c(OC)c1OC`, the Potency entry was “inactive”. Then `Cc1ccc(C(=O)N2CCCCC2C(=O)O)cc1S(=O)(=O)N1CCCCC1` (centres undefined), with “inactive”. Then `O=C(Nc1cc(-c2nc3cc(Cl)ccc3o2)ccc1Cl)c1cccs1`, with “inactive”; and `O=C(NCc1ccc(F)cc1F)c1cc(COc2c(F)cccc2F)on1`, with “inactive”.

As to `CCCCn1c(N)c(N(CC(C)C)C(=O)c2ccc(S(=O)(=O)N3CCC(C)CC3)cc2)c(=O)[nH]c1=O`, the Potency entry is “inactive”. Turning to `CCC(c1nnnn1Cc1ccc(F)cc1)N1CCN(C)CC1` (centres undefined), the Potency result is “inactive”. Then `COc1ccc(NC(=O)CSc2nc(C)c3c(c2C#N)CCCC3)cc1`, with “inactive”; and `CSc1nc(-c2ccc(Cl)cc2)nn1C(=O)c1ccccc1`, with “inactive”. Regarding `Cc1ccc2oc(-c3ccc(NC(=O)CC(C)C)cc3)nc2c1`, the Potency entry was “inactive”. Turning to `COc1cc(NC(=O)COC(=O)CNC(=O)C2CCCCC2)cc(OC)c1`, the Potency result was “inactive”. As to `N#Cc1c(SCc2c(Cl)cccc2Cl)nc(N)[nH]c1=S`, the Potency result is “inactive”.

With `COc1cc(CCC(=O)Nc2ccc(Br)c(C(F)(F)F)c2)cc(OC)c1OC`, the Potency entry was “inactive”.

For `COc1cccc(-c2nn(C)c3sc(C(=O)NCc4ccc(OC)cc4OC)cc23)c1`, the Potency result was “inactive”. Regarding `Cc1cc(C)cc(N(C(=O)c2csnn2)C(C(=O)NC(C)(C)C)c2ccncc2)c1` (centres undefined), the Potency result is “inactive”. Then `CCOc1cc(NC(=S)NCC(C)C)c(OCC)cc1NC(=O)c1ccco1`, with “inactive”; and `COc1ccc(S(=O)(=O)N2CCCC(C(F)(F)F)C2)cc1` (centres undefined), with “inactive”; and `Cc1sc2nc(CSC(C)C(=O)Nc3ccc(C(N)=O)cc3)[nH]c(=O)c2c1C` (centres undefined), with “inactive”. As for `CCOc1ccc(NS(=O)(=O)c2ccc(NC(C)=O)c(OC)c2)cc1`, the Potency result was “inactive”.

As for `CC1CCN(S(=O)(=O)c2ccc(Cl)s2)CC1`, the Potency entry was “inactive”. Regarding `Cc1cc(C)nc(N2CCCC(C(=O)Nc3ccc(F)cc3)C2)n1` (centres undefined), the Potency result is “inactive”.

In the case of `O=c1oc2ccccc2cc1-c1cn2cc(Cc3ccc(F)cc3)sc2n1`, the Potency entry is “inactive”. Then `COc1ccc(C(=O)c2cccc(C(=O)c3ccc(OC)c(C)c3)c2)cc1C`, with “inactive”; and `O=C(C[C@H]1C/C=C\CC[C@@H](Cc2ccc(F)cc2)C(=O)OC[C@H]2CCCN2C1=O)N[C@H](CO)Cc1ccccc1`, with “inactive”; and `CCOC(=O)C(CC)Sc1ccc2nnc(-c3cccnc3)n2n1` (centres undefined), with “inactive”. Then `O=C1C(SCCO)=C(SCCO)C(=O)c2ccccc21`, with 50.1 µM (active); and `O=C(NCCCc1ccccc1)C(=O)NCC1OCCN1S(=O)(=O)c1cc(F)ccc1F` (centres undefined), with “inactive”; and `Cc1cc(OCc2cc3c(cc2Cl)OCO3)c2c(C)cc(=O)oc2c1`, with “inactive”.

The values above are taken from PubChem BioAssay AID651804 (National Center for Advancing Translational Sciences (NCATS), 2012).
